Screening data: PubChem, Sanford-Burnham Center for Chemical Genomics
Only some compounds are listed: those with a hit (about 28% of all), similar ones and a draw of the others.
CYP2C19 act – human CYP2C19 activators, primary screen, biochemical, luminescence; AID 1025, 2008; 96,000 tested, under 10 active; recombinant CYP2C19, luciferin-H EGE luminescence; stronger effect = higher value; 0 = fully inhibited enzyme, 1 = untreated enzyme; activation factor at 5 µM;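 active = activation factor of at least 2 at 5 µM in the primary screen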;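 also: 0 = wells with 2.5 mM tranylcypromine and 1 = vehicle-only wells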
Target sequence (P33261 whole entry, looked up): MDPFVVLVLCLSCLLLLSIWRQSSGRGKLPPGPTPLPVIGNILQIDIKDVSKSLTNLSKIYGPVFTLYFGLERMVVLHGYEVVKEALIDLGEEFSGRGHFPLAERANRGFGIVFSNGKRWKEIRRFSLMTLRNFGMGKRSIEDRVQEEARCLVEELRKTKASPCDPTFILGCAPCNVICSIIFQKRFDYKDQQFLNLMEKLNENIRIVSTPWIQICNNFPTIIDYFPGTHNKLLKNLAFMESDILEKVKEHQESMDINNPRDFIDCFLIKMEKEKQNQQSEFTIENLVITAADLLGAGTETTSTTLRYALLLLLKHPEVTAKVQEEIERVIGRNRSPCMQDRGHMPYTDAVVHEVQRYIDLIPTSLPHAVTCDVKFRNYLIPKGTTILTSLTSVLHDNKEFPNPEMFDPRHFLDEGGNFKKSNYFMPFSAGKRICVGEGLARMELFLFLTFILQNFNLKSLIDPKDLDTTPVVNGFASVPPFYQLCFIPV
Pyk2 oligo antag – antagonists of Pyk2 self-association, primary screen, Q293 cells, FERM NanoBiT luminescence, HTS. Protein-tyrosine kinase 2-beta (Homo sapiens), Q14289. stronger effect = lower value. z-score (the deposit names both 25 µM and 10 µM). 0.83% of 99,000 active;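 active = Z-score of -3 or lower, scaled per plate to the spread of control and sample wells; inactive = z-score above -3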;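 also: negative z-score means lost luminescence so less FERM oligomerization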
CYP2C9 act – human CYP2C9 activators, primary screen, biochemical, luminescence | 1.4% of 96,000 active | activation factor at 5 µM | Cytochrome P450 2C9 (Homo sapiens), P11712 | recombinant CYP2C9, luciferin-H conversion; stronger effect = higher value; factor 1 = untreated enzyme, 0 = blocked | AID 1024, 2008;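 active = activation factor of 2 or more for CYP2C9 at a 5 µM dose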;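 also: 0 = sulfaphenazole-blocked wells and 1 = vehicle-only wells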
CYP2C9 inhib – blockers of cytochrome P450 2C9 activity – biochemical, luminescence, ADME assay, primary screen; P11712; CYP2C9 Supersomes, luciferin-H conversion; inhibition, % at 5 µM; 20% of 96,000 active; AID 777, 2007;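 active = blocking of liver enzyme CYP2C9 beyond about 50% at 5 µM, limit read from the data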
CYP2C19 inh – blockers of cytochrome P450 2C19 activity – biochemical, luminescence, ADME assay, primary screen. P33261. CYP2C19 Supersomes, luciferin-H EGE luminescence, 30 min. inhibition, % at 5 µM. 21% of 96,000 active;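 active = CYP2C19 inhibition above a set limit at 5 µM in the primary screen, cut at about 50% in these data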;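 also: plate controls were negative control wells for no effect and 2.5 mM tranylcypromine positive control for full effect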
Active calls of the source: *; / = not tested or not shown.

SMILES	CYP2C19 act	Pyk2 oligo antag	CYP2C9 act	CYP2C9 inhib	CYP2C19 inh
CCCCC1(C(=O)OCC)CC(CN2CCOCC2)OC1=O (stereo not drawn)	0.8	1.2	0.9	8	24
O=S(=O)(c1ccccc1)N(C1=NCCS1)S(=O)(=O)c1ccccc1	0.8	-0.15	1.2	-17	20
Cc1nc2ccccc2n1CC(=O)N/N=C\c1ccccn1	1.1	1.4	1	-2	-10
O=C(O)CCCC(=O)Nc1ccccc1Br	1.1	0.25	1.1	-6	-10
Cc1cc2nc(NC3=NCN(Cc4ccc5c(c4)OCO5)CN3)nc(C)c2cc1C	0.9	/	0.9	6	9
CCOC(=O)N1CCN(C(=O)CN(c2cccc(C(F)(F)F)c2)S(C)(=O)=O)CC1	0.7	1.3	0.9	7	30
CSc1ccccc1NC(=O)CN(C)S(=O)(=O)c1ccc(F)cc1	0.6	0.04	3.6*	-265	41
CC(=O)Nc1ccc(S(=O)(=O)N2CCC(n3cnc4cc(F)ccc43)CC2)cc1	0.7	0.34	0.4	60*	26
CC(=O)NCCOC(=O)Nc1ccncc1	0.8	0.39	0.4	62*	22
COc1cc2c(cc1OC)-c1nc3ccccc3c(=O)n1C(C)(C)C2	0.7	-0.68	0.4	56*	26
Cc1cccc(C)c1NS(=O)(=O)c1ccc(F)cc1	0	-0.64	0.3	75*	99*
Cc1ccccc1-c1nnc(SCCOc2ccc3c(C)cc(=O)oc3c2)o1	0.8	0.7	0.7	27	25
CCOC(=O)c1cccc(NC(=O)CSc2nc3ccccc3c(=O)n2CCOC)c1	0.7	-2	0.4	64*	27
CC(=O)Nc1cc(NC(C)=O)cc(C(=O)NC(C)(C)C)c1	1	0.4	0.9	10	1
CCN=C1SC(CC(=O)Nc2ccccc2OCC)C(=O)N1CC (stereo not drawn)	0.2	-0.06	1.4	-36	76*
Cc1noc(C)c1Cn1nc(C(=O)O)c2ccccc2c1=O	0.6	0.25	0.2	80*	36
Cn1c(=O)c(C(=O)CSc2nncs2)c(N)n(Cc2ccccc2)c1=O	0.1	0.12	0.4	62*	91*
COc1ccc(-c2c(C)oc3c(CN4CCN(CCO)CC4)c(O)ccc3c2=O)cc1OC	1	0.5	1	2	-1
Cc1noc(C)c1COC(=O)C1COc2ccccc2O1 (stereo not drawn)	0.9	0.65	0.9	12	14
Cc1ccccc1NC(=O)c1cc(S(=O)(=O)c2ccccc2)ccc1Cl	0.9	0.21	1	1	6
CS(=O)(=O)N1CCN(c2ccccc2NC(=O)c2cccnc2Cl)CC1	0.9	-1.1	1	4	7
O=C(CSc1nc(-c2ccccc2)cs1)NC(=O)NCc1ccco1	/	0.26	/	/	/
COC(=O)C(CC(C)C)Oc1ccc2c(C)cc(=O)oc2c1 (stereo not drawn)	0.8	-0.34	0.4	65*	20
N#CCCNC(=O)Cn1c(COc2ccc(Cl)cc2)nc2ccccc21	/	0.04	/	/	/
Cn1c(Cn2cnc3ccccc32)nnc1SCC(=O)CC(=O)Nc1ccccc1	0.7	0.84	0.3	70*	25
SMILES	CYP2C19 act	Pyk2 oligo antag	CYP2C9 act	CYP2C9 inhib	CYP2C19 inh
CCSc1ncc(C#N)c(=O)[nH]1	1	0.58	1.1	-12	2
CCOC(=O)C(Sc1n[nH]c(N)n1)c1ccccc1 (stereo not drawn)	0.8	-0.86	0.8	19	17
CC1(C)CC(=O)C2=C(C1)OC(N)=C(C#N)C21CCC2(CC1)OCCO2	1	1.9	1	1	2
CCOc1ccc(NC(=O)CN(C)c2nnnn2-c2ccccc2)cc1OCC	0.3	-0.35	0.7	27	72*
C=CCOC(=O)C1=C(C)Nc2ncnn2C1c1cc(Br)ccc1F (stereo not drawn)	0.8	-1.9	0.5	46	21
CCc1ccc(S(=O)(=O)NCCc2csc(-c3cccnc3)n2)s1	0.1	/	0.1	89*	94*
O=C1c2ccccc2C(=O)N1CN(C(=O)COc1ccccc1)c1ccccc1	0.4	0.62	0.7	30	58*
COc1ccc(CCN2C(=O)C(O)=C(C(=O)c3ccco3)C2c2cccs2)cc1OC (stereo not drawn)	1	-0.02	0.5	53*	1
CC(NC(=O)COC(=O)CCNC(=O)c1ccco1)C12CC3CC(CC(C3)C1)C2 (stereo not drawn)	0.5	1.2	0.4	56*	51*
CC(=O)C1C(c2ccc(F)c(F)c2)NC(=O)NC1(O)C(F)(F)F (stereo not drawn)	/	-0.76	/	/	/
